# Experimental data: PubChem BioAssay
# Active and inactive are the calls of the source.
# Tests used:
# [1] = small molecules captured by biotinylated probe aFSTL3 – biochemical, small-molecule microarray, fluorescence 635/667, stem cell growth factor project, primary screen (AID 1064); conditions: higher = more signal;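 also: measures binding of the biotinylated anti-FSTL3 antibody to printed compounds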
# [2] = binders from COS7 lysate, DM2A8 probe, primary screen, torsin A project, cell lysate, small-molecule microarray, fluorescence 635/667 (AID 1065); conditions: higher = more signal, COS7 lysate expressing mutant human TOR1A
# [3] = small molecules captured by biotinylated probe aFGF2 – biochemical, small-molecule microarray, fluorescence 635/667, stem cell growth factor project, primary screen (AID 1067); conditions: higher = more signal;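 also: measures binding of biotinylated aFGF2 protein to printed compounds on slides; z-score merges feature fluorescence and signal-to-noise across triplicate slides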
# [4] = small molecules captured by biotinylated probe aFGF10 – biochemical, small-molecule microarray, fluorescence 635/667, stem cell growth factor project, primary screen (AID 1071); conditions: higher = more signal;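 also: score merges 667 nm spot intensity and signal to noise from triplicate slides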
# [5] = target: Neurogenic locus notch homolog protein 2 (Homo sapiens) (UniProt Q04721); assay: small molecules binding Notch2 protein – biochemical, small-molecule microarray, 635 nm fluorescence, stem cell growth factors, primary screen (AID 1073); conditions: higher = more signal
# [6] = target: Pro-neuregulin-1, membrane-bound isoform (Homo sapiens) (UniProt Q02297); assay: small molecules binding neuregulin-1 protein – biochemical, small-molecule microarray, fluorescence 635/667, psychiatric disease protein project, primary screen (AID 1075); conditions: NRG1 binding, 635 nm fluorescence, higher = more signal;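 also: score combines 667 nm spot fluorescence with signal to noise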
# Chain of Pro-neuregulin-1, membrane-bound isoform (Homo sapiens) (Q02297 whole entry, looked up, the tested form may be a part, canonical isoform): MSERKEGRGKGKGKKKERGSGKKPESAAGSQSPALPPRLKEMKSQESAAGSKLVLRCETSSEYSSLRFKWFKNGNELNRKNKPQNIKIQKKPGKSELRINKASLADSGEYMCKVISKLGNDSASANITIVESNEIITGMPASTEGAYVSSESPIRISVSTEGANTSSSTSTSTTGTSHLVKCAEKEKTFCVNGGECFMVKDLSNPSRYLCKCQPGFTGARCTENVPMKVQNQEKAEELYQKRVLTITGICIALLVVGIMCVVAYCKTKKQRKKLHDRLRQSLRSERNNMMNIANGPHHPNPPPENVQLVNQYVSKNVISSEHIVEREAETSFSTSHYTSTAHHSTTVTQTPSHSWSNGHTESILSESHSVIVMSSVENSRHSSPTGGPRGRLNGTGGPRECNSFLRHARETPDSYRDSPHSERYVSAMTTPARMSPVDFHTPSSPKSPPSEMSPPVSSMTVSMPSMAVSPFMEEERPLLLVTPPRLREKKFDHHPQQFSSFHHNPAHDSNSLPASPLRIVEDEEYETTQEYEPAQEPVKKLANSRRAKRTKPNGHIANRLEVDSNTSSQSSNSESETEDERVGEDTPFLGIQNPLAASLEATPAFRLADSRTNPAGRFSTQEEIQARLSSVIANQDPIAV
# [7] = tested on: Neuregulin-1 EGF-like domain; assay: small molecules binding NRG1 EGF domain – biochemical, small-molecule microarray, 635 nm fluorescence, primary screen (AID 1081); conditions: higher = more signal;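 also: binding of the protein to compounds printed on small-molecule microarray slides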
# [8] = FRG1 expression reporter modulators in myotubes – cell-based, C2C12 myotubes, firefly/Renilla luciferase, luminescence, FRG1 inhibition for FSHD, primary screen (AID 1084); conditions: FRG1 promoter luciferase, higher = more signal, called active from +8 up or from −8 down
# [9] = small molecules captured by biotinylated probe aFST – biochemical, small-molecule microarray, fluorescence 635/667, stem cell growth factor project, primary screen (AID 1086); conditions: higher = more signal;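 also: score merges 667 nm fluorescence with signal-to-noise of each printed compound spot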
# [10] = binders of probe aHhip on microarray, primary screen, stem cell growth factor project, biochemical, small-molecule microarray, fluorescence 635/667 (AID 1087); conditions: higher = more signal;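 also: score merges spot fluorescence at 667nm with spot signal to noise ratio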
# [11] = tested on: PRMT1 (protein arginine N-methyltransferase 1); assay: small molecules binding arginine methyltransferase PRMT1 – biochemical, small-molecule microarray, 635 nm fluorescence, primary screen (AID 1088); conditions: higher = more signal;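 also: binding of Prmt1 protein to compounds spotted on small-molecule microarray slides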
# [12] = growth effects on S. cerevisiae YJM789 – YJM789 clinical isolate, OD600, 24 h, basal, primary screen (AID 1089); conditions: higher = more signal, called active from +8 up or from −8 down;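 also: growth of clinical yeast isolate S. cerevisiae YJM 789 seeded 1000 cells per well; test concentration not given here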
# [13] = S. pombe growth modifiers, basal conditions – strain 972, OD600, 24 h, no modulator, primary screen (AID 1090);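 also: basal condition with compound alone and no growth modifier present; test concentration not given here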; conditions: S. pombe 972 growth, higher = more signal, called active from +8 up or from −8 down
# [14] = budding yeast growth modifiers under rapamycin – strain BY4716, OD600, 96 h, primary screen (AID 1091); also: test concentration not given here; conditions: S. cerevisiae BY4716 + rapamycin, higher = more signal, called active from +8 up or from −8 down
# [15] = target: Torsin-1A-interacting protein 2 (Homo sapiens) (UniProt Q8NFQ8); assay: small molecules binding lysate-expressed LULL1 – cell lysate, human LULL1 lysate, 635/667 nm fluorescence, primary screen (AID 1092); conditions: small-molecule microarray, hLULL1 lysate binding, 635 nm fluorescence; higher = more signal;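 also: probe is lysate of COS7 cells overexpressing human LULL1; score merges per-feature 667 nm fluorescence with signal-to-noise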
# Chain of Torsin-1A-interacting protein 2 (Homo sapiens) (Q8NFQ8 whole entry, looked up): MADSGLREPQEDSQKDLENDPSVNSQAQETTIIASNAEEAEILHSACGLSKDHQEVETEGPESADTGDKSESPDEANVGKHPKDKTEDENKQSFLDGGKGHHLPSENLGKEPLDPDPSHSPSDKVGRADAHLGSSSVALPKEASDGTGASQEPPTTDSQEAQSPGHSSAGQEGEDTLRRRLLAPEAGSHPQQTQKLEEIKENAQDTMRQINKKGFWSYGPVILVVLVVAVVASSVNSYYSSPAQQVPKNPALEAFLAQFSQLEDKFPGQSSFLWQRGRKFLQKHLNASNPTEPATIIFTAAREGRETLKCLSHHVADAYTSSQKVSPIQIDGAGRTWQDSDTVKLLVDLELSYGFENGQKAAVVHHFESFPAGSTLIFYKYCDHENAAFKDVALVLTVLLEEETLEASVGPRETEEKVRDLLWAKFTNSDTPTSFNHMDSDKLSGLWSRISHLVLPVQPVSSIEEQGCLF
# [16] = optical density change of DRC41 E. coli – strain DRC41, OD650, 24 h, E. coli filamentation project, primary screen (AID 1093);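 also: MC1000 strain lacking acrAB efflux and sulA so SOS filamentation is blocked; test concentration not given here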; conditions: E. coli DRC41 growth, higher = more signal, called active from +8 up or from −8 down
# [17] = probe aLefty2 binding to arrayed compounds – biochemical, biotinylated probe, 635/667 nm fluorescence, primary screen (AID 1094); conditions: small-molecule microarray, higher = more signal;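 also: score merges spot fluorescence near 667 nm with spot signal-to-noise ratio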
# [18] = tested on: Noggin (protein binding on small-molecule microarray); assay: small molecules binding Noggin protein – biochemical, 635/667 nm fluorescence, primary screen (AID 1095); conditions: 635 nm fluorescence, higher = more signal;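 also: score merges 667 nm feature fluorescence with signal to noise over triplicate slides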
# [19] = target: Neurogenic locus notch homolog protein 3 (Homo sapiens) (UniProt Q9UM47); assay: small molecules binding NOTCH3 protein – biochemical, 635/667 nm fluorescence, primary screen (AID 1096); conditions: small-molecule microarray, 635 nm fluorescence, higher = more signal
# Chain of Neurogenic locus notch homolog protein 3 (Homo sapiens) (Q9UM47 whole entry, looked up): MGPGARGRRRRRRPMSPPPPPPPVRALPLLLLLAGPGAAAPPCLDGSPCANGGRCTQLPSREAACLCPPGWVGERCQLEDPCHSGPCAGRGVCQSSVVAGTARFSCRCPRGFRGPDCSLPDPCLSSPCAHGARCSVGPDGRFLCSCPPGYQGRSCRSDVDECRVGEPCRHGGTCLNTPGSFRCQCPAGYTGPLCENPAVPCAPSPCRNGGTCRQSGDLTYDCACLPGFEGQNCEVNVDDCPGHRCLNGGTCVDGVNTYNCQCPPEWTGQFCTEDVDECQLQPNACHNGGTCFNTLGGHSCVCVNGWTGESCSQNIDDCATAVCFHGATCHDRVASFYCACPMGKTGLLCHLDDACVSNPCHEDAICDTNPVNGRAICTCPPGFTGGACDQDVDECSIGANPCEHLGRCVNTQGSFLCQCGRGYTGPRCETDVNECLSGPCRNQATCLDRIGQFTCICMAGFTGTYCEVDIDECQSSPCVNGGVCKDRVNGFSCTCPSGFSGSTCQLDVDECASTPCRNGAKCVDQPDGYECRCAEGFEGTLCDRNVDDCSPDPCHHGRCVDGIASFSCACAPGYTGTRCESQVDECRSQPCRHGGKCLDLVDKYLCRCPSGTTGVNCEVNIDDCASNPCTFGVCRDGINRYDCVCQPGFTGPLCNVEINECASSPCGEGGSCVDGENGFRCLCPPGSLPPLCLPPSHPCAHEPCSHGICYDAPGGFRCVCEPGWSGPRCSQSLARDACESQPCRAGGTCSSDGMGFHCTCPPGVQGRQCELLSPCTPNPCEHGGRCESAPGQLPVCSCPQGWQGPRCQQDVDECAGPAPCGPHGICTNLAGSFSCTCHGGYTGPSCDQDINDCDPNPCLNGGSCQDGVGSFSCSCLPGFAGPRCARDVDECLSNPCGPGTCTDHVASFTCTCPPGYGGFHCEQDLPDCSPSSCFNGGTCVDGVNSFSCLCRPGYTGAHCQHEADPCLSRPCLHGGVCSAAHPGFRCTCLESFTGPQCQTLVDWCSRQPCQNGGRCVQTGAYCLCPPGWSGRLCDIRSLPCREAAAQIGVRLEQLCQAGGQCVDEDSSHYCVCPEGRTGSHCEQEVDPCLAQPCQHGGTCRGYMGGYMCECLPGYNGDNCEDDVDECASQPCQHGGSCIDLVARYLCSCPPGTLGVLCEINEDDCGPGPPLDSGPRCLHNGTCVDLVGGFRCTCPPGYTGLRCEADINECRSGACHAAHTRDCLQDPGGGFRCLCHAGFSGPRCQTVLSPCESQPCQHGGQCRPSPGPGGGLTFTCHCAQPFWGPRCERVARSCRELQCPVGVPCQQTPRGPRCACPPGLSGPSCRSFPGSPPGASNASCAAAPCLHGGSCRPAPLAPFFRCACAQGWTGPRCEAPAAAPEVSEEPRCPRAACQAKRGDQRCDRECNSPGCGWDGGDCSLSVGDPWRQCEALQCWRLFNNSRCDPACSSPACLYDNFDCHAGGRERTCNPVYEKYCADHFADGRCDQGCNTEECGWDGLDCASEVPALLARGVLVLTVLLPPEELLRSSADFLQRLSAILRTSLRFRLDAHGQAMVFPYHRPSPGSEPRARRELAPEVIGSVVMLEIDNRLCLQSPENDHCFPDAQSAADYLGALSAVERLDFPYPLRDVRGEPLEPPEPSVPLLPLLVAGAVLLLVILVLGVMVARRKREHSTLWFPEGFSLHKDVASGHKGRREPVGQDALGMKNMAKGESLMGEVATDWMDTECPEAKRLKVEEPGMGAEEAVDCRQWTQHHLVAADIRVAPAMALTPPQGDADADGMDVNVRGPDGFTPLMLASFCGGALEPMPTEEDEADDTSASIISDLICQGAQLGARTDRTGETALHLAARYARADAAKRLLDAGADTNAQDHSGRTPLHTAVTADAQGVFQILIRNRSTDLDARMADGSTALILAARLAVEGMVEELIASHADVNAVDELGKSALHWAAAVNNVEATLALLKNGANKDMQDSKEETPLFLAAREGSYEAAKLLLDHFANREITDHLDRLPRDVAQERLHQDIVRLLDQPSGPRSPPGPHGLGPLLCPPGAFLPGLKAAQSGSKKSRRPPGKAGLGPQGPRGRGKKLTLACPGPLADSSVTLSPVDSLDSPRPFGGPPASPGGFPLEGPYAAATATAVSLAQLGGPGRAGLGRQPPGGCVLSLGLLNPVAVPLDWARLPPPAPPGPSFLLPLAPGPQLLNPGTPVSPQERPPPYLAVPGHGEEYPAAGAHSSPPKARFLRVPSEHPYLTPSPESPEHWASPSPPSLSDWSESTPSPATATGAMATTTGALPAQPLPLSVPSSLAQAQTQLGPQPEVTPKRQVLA
# [20] = probe aEGFR binding to arrayed compounds – biochemical, biotinylated probe, 635/667 nm fluorescence, primary screen (AID 1097); conditions: small-molecule microarray, higher = more signal;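 also: probe is a biotinylated anti-EGFR antibody binding compounds printed on slides; score combines fluorescence near 667 nm and signal to noise of each spot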
Structure (SMILES),composite z-score [1],composite z-score [2],composite z-score [3],composite z-score [4],composite z-score [5],composite z-score [6],composite z-score [7],z-score [8],composite z-score [9],composite z-score [10],composite z-score [11],z-score [12],z-score [13],z-score [14],composite z-score [15],z-score [16],composite z-score [17],composite z-score [18],composite z-score [19],composite z-score [20]
O=C1O[C@H](c2ccccc2)[C@H](c2ccccc2)N2[C@H]1[C@@H](C(=O)Nc1nc3ccccc3s1)[C@]1(C(=O)Nc3ccccc31)[C@H]2c1ccc(OCCO)cc1,-0.401,0.292,-0.0734,0.452,1.31,1.29,1.11,3.35 (inactive),0.778,0.0854,1.31,1.48 (inactive),1.95 (inactive),3.31 (inactive),1.96,0.0528 (inactive),-0.0446,1.5,1.05,0.0162
CC(C)[Si](C#CCCCC#N)(O[C@H](c1ccccc1)c1cn([C@H](CO)Cc2ccccc2)nn1)C(C)C,-0.436,1.22,-0.168,0.202,0.873,1.44,1.21,-0.325 (inactive),-0.337,0.0373,0.848,-2.62 (inactive),-11.3 (active),-4.64 (inactive),1.25,1.4 (inactive),-0.181,0.349,1.02,-0.0843
Cc1cc(C)c(C(O)C2C=CC3C(=O)N(c4ccccc4)C(=O)C3N2Nc2ccc(C(C)C)cc2)c(C)c1 (stereo not given),0.224,0.243,0.172,0.941,1.66,1.91,1.25,1.44 (inactive),1.37,0.128,1.57,1.14 (inactive),0.863 (inactive),1.26 (inactive),3.42,-1.87 (inactive),0.255,-0.163,1.03,-0.0172
CC(CO)N1C(=O)[C@@H]2[C@H]3C(=O)OCC=C[C@H]3OC23C=CCN(Cc2ccccc2)C(=O)[C@@H]13 (stereo not given in full),0.0457,-0.31,-0.166,-0.166,-0.374,-0.622,0.307,-0.282 (inactive),-0.531,0.12,-1.28,-0.163 (inactive),-0.528 (inactive),-1.45 (inactive),1.41,2.31 (inactive),-0.219,-0.662,0.0095,-0.206
CCOC(=O)C[C@H]1[C@H](OC(=O)c2ccccc2-c2ccccc2)[C@@H](NC(=O)C2CCCCC2)c2cc(OCCCO)ccc2N1C(=O)Cc1ccc(OC)cc1,0.0253,0.154,-0.0636,0.253,0.231,-0.0991,-0.163,0.277 (inactive),0.169,-0.12,0.143,-0.93 (inactive),-0.0289 (inactive),-0.144 (inactive),0.735,-1.05 (inactive),-0.132,0.159,-0.292,-0.139
CC(C)N1CC=CC23O[C@@H]4C=CCOC(=O)[C@@H]4[C@H]2C(=O)N(CCCO)[C@@H]3C1=O (stereo not given in full),0.645,1.64,-0.188,0.425,-0.671,1.57,1.58,-0.385 (inactive),-0.436,-0.16,0.943,-1.46 (inactive),-2.28 (inactive),-1.58 (inactive),2.41,2.67 (inactive),-0.178,0.927,-0.145,-0.178
CCCNC(=O)[C@@H]1c2ccccc2C(=O)N(C(C)C)[C@H]1c1ccc(CO)cc1,0.277,-0.638,-0.112,-0.303,-0.664,1.23,1.2,-0.273 (inactive),0.103,-0.271,0.541,0.853 (inactive),0.668 (inactive),-0.148 (inactive),0.618,0.924 (inactive),-0.0458,-0.231,-0.421,-0.196
O=C1NC(=O)C2C1C=CC(C(O)c1ccco1)N2Nc1ccccn1 (stereo not given),-0.156,-0.156,-0.0907,-0.0923,0.076,-0.0825,1.08,1.41 (inactive),0.055,0.154,0.184,0.493 (inactive),0.652 (inactive),0.637 (inactive),0.147,-0.87 (inactive),-0.121,-0.119,-0.509,-0.0259
CCOC(=O)C[C@H]1[C@H](OC(=O)c2cc3ccccc3oc2=O)[C@@H](NC(=O)c2ccc(-c3ccccc3)cc2)c2cc(OCCCO)ccc2N1C(=O)c1ccccc1,-0.561,1.07,0.0407,0.731,1.36,0.687,1.31,0.335 (inactive),0.497,0.102,1.02,0.11 (inactive),-1.64 (inactive),0.117 (inactive),1.21,1.56 (inactive),-0.0367,1.68,1.09,0.0526
C=CCN1C(=O)[C@@]2(O[C@@H](CCn3cc([C@H](O)c4ccccc4)nn3)[C@H]([Si](C)(C)c3ccc(OC)cc3)[C@H]2C)c2cc(N3CCC3=O)ccc21,0.211,0.175,-0.0894,0.383,-0.496,0.997,1.25,-1.88 (inactive),-0.259,-0.13,0.467,1.38 (inactive),0.95 (inactive),2.37 (inactive),1.03,0.456 (inactive),-0.11,0.711,-0.681,-0.183
CN(C)c1ccc(C(O)C2C=CC3C(=O)N(c4ccccc4)C(=O)C3N2Nc2ccc([N+](=O)[O-])cc2)cc1 (stereo not given),0.155,0.456,0.0495,0.551,1.52,1.42,1.14,0.975 (inactive),1.63,0.0373,1.44,0.0475 (inactive),-1.3 (inactive),2.39 (inactive),2.98,-0.564 (inactive),0.401,0.037,1.13,-0.0234
C=CCOC(=O)[C@H]1[C@@H]2C(=O)O[C@@H](c3ccccc3)[C@@H](c3ccccc3)N2[C@@H](c2ccc(OCCOC(=O)[C@H]3C[C@H]4C(=O)N[C@@H](CC(C)C)C(=O)N4[C@H]3c3cccc(OCCO)c3)cc2)[C@]12C(=O)Nc1ccc(I)cc12,-0.475,0.178,-0.0442,0.823,0.919,-0.403,1.17,0.842 (inactive),0.157,0.0373,1.48,0.219 (inactive),0.46 (inactive),2.8 (inactive),2.76,-0.266 (inactive),-0.0416,0.972,0.97,0.0436
COC(=O)[C@@]1(Cc2ccc(F)cc2)[C@H]2c3cc(C(=O)N4CCCC4)n(CCN4CNCC4=O)c3C[C@H]2CN1C(=O)c1ccccc1,0.144,1.56,0.0732,0.132,1.26,1.07,1.35,4.7 (inactive),1.26,0.178,1.2,0.614 (inactive),-0.198 (inactive),0.316 (inactive),3.97,-0.151 (inactive),0.459,0.46,0.842,0.118
CO[C@]12C=C(Br)[C@@H](C[C@@H]1c1cccc(C)c1)[C@@]1(CO1)C2=O,-0.233,0.0322,-0.0718,0.211,-0.217,0.518,0.0046,1.22 (inactive),-0.221,-0.0708,0.435,-0.354 (inactive),-5.17 (inactive),-1.67 (inactive),0.469,-0.0461 (inactive),-0.145,0.569,0.537,-0.115
C=CCC(OC(C)=O)[C@@H]1[C@@H](N(Cc2ccc(-c3cccc(C(F)(F)F)c3)o2)C(=O)c2ccc(C)cc2)c2cc(OCCCO)ccc2N1C(=O)c1ccc2ccccc2c1 (stereo not given in full),-0.302,0.462,0.0002,0.298,-0.204,-0.0678,0.273,0.0925 (inactive),0.0494,0.0749,0.128,0.488 (inactive),0.668 (inactive),0.742 (inactive),0.407,1.14 (inactive),-0.138,0.485,0.313,-0.125
Cc1ccc(S[C@]2(C(=O)O)CC(=O)N(C3Cc4ccccc4C3)[C@@H]2c2ccc(CO)cc2)cc1,0.377,0.477,0.0015,-0.179,-0.267,0.915,0.184,0.177 (inactive),-0.117,-0.134,1.04,0.137 (inactive),-1.36 (inactive),0.448 (inactive),2.98,0.618 (inactive),0.126,-0.98,-0.472,-0.185
Cc1cc(C)cc(N2C(=O)CSC2c2cccc([N+](=O)[O-])c2)c1 (stereo not given),-0.0703,0.571,-0.0036,0.887,1.17,1.4,1.21,1.07 (inactive),0.712,-0.0994,1.56,0.0032 (inactive),0.223 (inactive),1.37 (inactive),2.39,1.58 (inactive),0.154,0.713,1.04,0.213
Cn1cccc1C(O)C1C=CC2C(=O)NC(=O)C2N1Nc1ccc(Cl)cc1Cl (stereo not given),0.435,0.263,0.167,0.68,1.68,2.04,1.15,0.978 (inactive),1.92,0.107,1.04,-0.477 (inactive),-1.81 (inactive),-0.356 (inactive),3.52,-2.82 (inactive),0.673,0.405,1.05,0.0201
C[C@]1(C(=O)NC2CC2)c2ccccc2C(=O)N(Cc2ccccc2)[C@H]1c1ccc(CO)cc1,0.942,-0.729,-0.116,-0.796,-0.956,-0.145,0.659,-1.69 (inactive),-0.346,-0.511,-1.09,-0.653 (inactive),-1.75 (inactive),-0.785 (inactive),-0.488,1.84 (inactive),-0.0873,-0.918,-1.59,-0.278
